This is a sample that favours compounds with a hit; in the whole collection about 10% have one here.
HP1b chromo inh = HTS for Inhibitors of HP1-beta Chromodomain Interactions with Methylated Histone Tails. AlphaScreen HP1-beta / biotin-H3K9me3 peptide binding. 0.56% of 390,000 active. AID 540317, 2011. Potency, µM (series often up to 114 µM), for the others: at the highest dose activity change, negative = inhibition, usual class: inhibitors; further: nearly all actives have a fitted effect of over 70% in size
Target sequence (P83916 whole entry, looked up): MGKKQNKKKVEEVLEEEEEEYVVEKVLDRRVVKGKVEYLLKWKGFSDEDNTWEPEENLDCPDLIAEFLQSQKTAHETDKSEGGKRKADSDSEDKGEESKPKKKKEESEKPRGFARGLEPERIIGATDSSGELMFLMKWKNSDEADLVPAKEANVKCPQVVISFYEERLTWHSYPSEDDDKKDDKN
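AlphaScreen: HP1-beta (50 nM) preformed 30 min with biotin-H3(1-18)K9me3 peptide (50 nM) in PBS pH 7.4, 0.01% Tween-20. Compound added for 30 min at RT, then streptavidin donor/nickel chelate acceptor beads (10 ug/mL) for 30 min.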
G9a block = qHTS Assay for Inhibitors of Histone Lysine Methyltransferase G9a; Histone-lysine N-methyltransferase EHMT2 (Homo sapiens), Q96KQ7; G9a H3K9 monomethylation, AlphaScreen, 2 h; Potency, µM (series often up to 102 µM), inactives show top-dose activity, negative = inhibition, usual class: inhibitors; 8.8% of 350,000 active; further: on the % scale 0 is the no-effect control and ±100 the full control effect; nearly all actives have a fitted effect of over 75% in size
Target sequence (Q96KQ7 913-1193 limits assumed): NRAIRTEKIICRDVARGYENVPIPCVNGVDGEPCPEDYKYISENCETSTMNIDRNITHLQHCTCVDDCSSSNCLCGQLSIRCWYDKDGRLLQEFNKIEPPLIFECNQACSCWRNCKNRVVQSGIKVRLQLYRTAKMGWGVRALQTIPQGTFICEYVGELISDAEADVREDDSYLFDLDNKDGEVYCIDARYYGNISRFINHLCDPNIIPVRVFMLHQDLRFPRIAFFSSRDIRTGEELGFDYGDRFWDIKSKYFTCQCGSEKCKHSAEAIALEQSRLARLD
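Enzyme 20 nM + cpd, 15 min RT; add b-H3K9 pep 500 nM / SAM 20 uM; 2 h RT; anti-H3K9me1 Ab 0.5 ug/mL + SA donor / anti-rabbit acceptor beads 20 ug/mL each, 10 min; AlphaScreen read.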
JMJD2A Tudor inh = qHTS Assay for Inhibitors of JMJD2A-Tudor Domain; 4.4% of 390,000 active; Potency, µM (doses to about 114 µM), without a hit: top-dose activity change, negative = inhibition, hits mostly inhibitors; AlphaScreen JMJD2A-Tudor / H3K4me3 peptide binding; Lysine-specific demethylase 4A (Homo sapiens), O75164; AID 504339, 2011; further: on the % scale 0 is the no-effect control and ±100 the full control effect; nearly all actives have a fitted effect of over 50% in size
GLS inhibitor = qHTS for Inhibitors of Glutaminase (GLS); Glutaminase kidney isoform, mitochondrial (Homo sapiens), O94925; GLS enzymatic activity, qHTS titration; Potency, µM (top dose mostly 45.5 µM), for inactives: at the highest dose activity change, negative = inhibition, most hits filed as inhibitors; 0.21% of 410,000 active; AID 624170, 2012; further: on the % scale 0 is the no-effect control and ±100 the full control effect
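Human kidney-isoform GLS in 45 mM KH2PO4 pH 8.2, 0.02% Tween-20, with compound, started with 1mM L-Glutamine (added stock). Glutamate oxidase/HRP/Amplex red coupled fluorescence read at start and after 30 min at RT.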
BAZ2B block = qHTS Assay for Inhibitors of BAZ2B; Bromodomain adjacent to zinc finger domain protein 2B (Homo sapiens), Q9UIF8; Potency, µM (series often up to 114 µM), for the others: at the highest dose activity change, negative = inhibition, actives largely listed as inhibitors; AlphaScreen BAZ2B-H3K14Ac peptide displacement; 4.4% of 360,000 active; further: on the % scale 0 is the no-effect control and ±100 the full control effect; nearly all actives have a fitted effect of over 60% in size
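Inhibition is scored as reduced AlphaScreen emission. The BAZ2B/b-H3(5-23)K14Ac complex (50 nM each) in PBS pH 7.4, 0.01% Tween-20 meets compound (up to 110 uM) for 30 min at RT before bead addition.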
An asterisk follows results filed as active; ? = inconclusive; · = not tested or not shown; [ ] = remark or other dose. The call rests on the fitted dose curve; in most records, active means well fitted curve in the direction sought with a large enough effect; inconclusive means small, poorly fitted or top-dose-only effect, or another doubt; inactive means no such curve, though single readings can be large; an effect the other way counts as inactive or inconclusive. Potency means the concentration at half of the fitted maximal effect.

SMILES	HP1b chromo inh	G9a block	JMJD2A Tudor inh	GLS inhibitor	BAZ2B block
COc1cc([N+](=O)[O-])ccc1-c1ccc(C(=O)Nc2ccc(NC(C)=O)cc2)o1	24.7%	8.91µM*	-8.9%	3.5%	-8.0%
CCOc1cc(C2Nc3ccccc3-c3nnc(SCc4ccccc4)nc3O2)ccc1OC (stereo unspecified)	1.4%	-44.4%[59 µM]	-22.8%	12.5%	-12.5%
CCc1ccc(NC(=O)c2noc3c2CCC3)cc1	-16.1%	19.8%[12.7 µM]	56.2µM*	-15.1%	50.1µM*
CCOC(=O)C1CCCN(C(=O)CCc2ccccc2)C1 (stereo unspecified)	21.3%	5.7%	-14.6%	7.6%	-4.0%
CC(/C=C1\SC(=S)N(NC(=O)c2ccc(C)cc2)C1=O)=C\c1ccccc1	-17.7%	?	?	5.2%	?
COC(=O)c1ccccc1S(=O)(=O)N1CCC(C(=O)OCC(=O)c2ccccc2OC)CC1	28.4%	39.8µM*	-13.8%	-6.4%	-30.6%
COc1ccc(C(=O)NN2CCOCC2)cc1[N+](=O)[O-]	18.4%	·	-3.5%	1.9%	3.7%
CCOc1ccc(CC(=O)Nc2c(C(=O)Nc3ccc(OC)cc3OC)oc3ccccc23)cc1	41.5%	4.8%[59 µM]	-9.3%	2.0%	-11.9%
COc1ccc(NC(=S)Nc2cnc3ccccc3c2)c(OC)c1	26.2%	?	1.4%	6.6%	?
O=C(Oc1ccccc1)c1ccc2nsnc2c1	-21.9%	?	?	-8.7%	50.1µM*
COC(=O)[C@@]1(Cc2ccc(F)cc2)[C@H]2c3cc(C(=O)N(C)C)n(CCF)c3C[C@H]2CN1C(=O)c1ccccc1	·	·	·	1.7%	·
CCOc1ccc(S(=O)(=O)Nc2nc3ccccc3nc2Nc2ccc(OC)cc2)cc1	18.3%	0.6%[59 µM]	-24.6%	3.1%	-21.0%
Cc1ccc(C(CNS(=O)(=O)c2ccc(F)cc2)N2CCN(C)CC2)cc1 (stereo unspecified)	19.5%	-24.3%	3.4%	-1.5%	7.9%
COc1ccc(N2CCN(CC(O)COC(c3ccc(F)cc3)c3ccc(F)cc3)CC2)cc1 (stereo unspecified)	?	5.62µM*	3.55µM*	26.1%	20µM*
O=C(Nc1ccc(Cl)cc1)C(Cl)C(=O)c1ccccc1 (stereo unspecified)	1.9%	11.2µM*	-13.6%	2.8%	-5.5%
CCc1ccccc1NC(=O)CSc1ncc2c(n1)-c1ccccc1N(Cc1ccc(C)cc1)S2(=O)=O	17.2%	-3.3%[59 µM]	6.5%	-2.8%	-0.2%
CN1CCN(CC(=O)NN(Cc2ccccc2)c2ccccc2)CC1	?	·	7.94µM*	1.3%	-2.4%
Cc1cc(C)nc(Nc2n[nH]c(-c3ccccc3Br)n2)n1	28.8%	?	-2.5%	0.5%	-31.7%
COc1ccc(Nc2nc(S(=O)(=O)c3ccc(C)cc3)c(Cl)s2)cc1	-3.6%	44.7µM*	?	-5.3%	-31.7%
COc1ccc(CCCC(=O)Nc2cc(C)ccc2OC)cc1	59.6%	79.4µM*	12.0%	-1.3%	6.0%
CCCCCn1ncc2c3sc(C)cc3n(C)c2c1=O	·	·	16.4%	·	·
CCOC(=O)c1c(NC(=O)c2cc(-c3ccc(O)cc3)on2)sc(C(C)=O)c1C	25.5%	22.4µM*	-24.1%	?	-9.0%
O=C(CN1CCOCC1)N1CCN(c2ccc([N+](=O)[O-])cc2)CC1	39.3%	-2.0%	6.0%	9.3%	-19.2%
CCCCn1c(N)c(N(CCOC)C(=O)c2ccc(COc3ccccc3)o2)c(=O)[nH]c1=O	6.8%	?	-16.4%	9.8%	-3.2%
COc1cc2ccc(C(=O)O)cc2cc1OC	·	·	·	4.1%	·
SMILES	HP1b chromo inh	G9a block	JMJD2A Tudor inh	GLS inhibitor	BAZ2B block
Cc1cnc(C(=O)OCC(=O)Nc2c(Cl)cc(Cl)cc2Cl)cn1	16.5%	0.8%[59 µM]	-16.7%	3.6%	12.0%
COc1ccc2nc(-c3cccc(F)c3)sc2c1	·	·	13.8%	·	·
CC1CN(C2CCN(S(=O)(=O)c3ccc4ccccc4c3)CC2)CC(C)O1 (stereo unspecified)	?	6.31µM*	?	-0.3%	44.7µM*
Cc1ccc2[nH]c(=O)c(C(c3nnnn3CC3CCCO3)N3CCCc4ccccc43)cc2c1 (stereo unspecified)	-11.6%	50.1µM*	?	6.4%	?
Cc1cccc(-n2ncc3c2CCCC3NC(=O)CCN2CCCO2)c1C (stereo unspecified)	26.0%	·	-5.6%	0.0%	-7.0%
O=C1C2=C(C(c3ccccc3)=NCCN2)C(c2cccc([N+](=O)[O-])c2)N1c1ccccc1 (stereo unspecified)	-6.9%	5.4%	44.7µM*	-22.5%	-6.3%
COc1ccc(-c2nc(CN3CCC(C(=O)NCCCOC(C)C)CC3)c(C)o2)cc1OC	26.6%	8.91µM*	-18.5%	3.8%	-7.9%
Cc1cccc(C)c1OCCCn1c(CCNC(=O)C2CCCCC2)nc2ccccc21	7.1%[57 µM]	11.1%[59 µM]	-13.8%[57.1 µM]	-6.2%	-6.7%
COC(=O)[C@@]1(Cc2ccc(OC)cc2)[C@H]2c3cc(C(=O)N4CCCC4)n(CCSCCO)c3C[C@H]2CN1C(=O)c1ccccc1	30.6%	35.5µM*	-15.7%	2.0%	?
CCCN(CCC)C(=O)[C@@H](CCC(=O)O)NC(=O)c1ccccc1	·	-29.9%[12.7 µM]	·	4.7%	·
Cc1cccc(NC(=O)CCc2nnc3ccc(NCc4ccco4)nn23)n1	46.0%	-7.1%	16.0%	?	50.1µM*
O=C(O)c1ccc(Sc2nnc(-c3cccc(Br)c3)o2)c([N+](=O)[O-])c1	10.1%	50.1µM*	-1.6%	11.6%	-37.8%
CSc1ccc(CN2CCN(C(=O)CC(C)C)CC2)cc1	?	-1.8%[0.501 µM]	20µM*	12.1%	79.4µM*
N#Cc1nc(Nc2cccc(F)c2)nc(NC2CCCC2)n1	·	·	0.7%	·	·
Cc1ccc(C)c(NC(=O)c2cnn(-c3cccc(F)c3)c2C2CCN(C(=O)OC(C)(C)C)CC2)c1	16.5%	-0.2%[59 µM]	-33.3%	6.9%	-3.8%[57.1 µM]
N#Cc1ccc(OCCN2CCc3ccccc3C2)cc1	?	·	25.1µM*	16.9%	·
COc1ccc(N2CCN(S(=O)(=O)c3ccc(OC)c(C(=O)N4CCCCC4)c3)CC2)cc1	?	44.7µM*	-25.4%	7.4%	-24.0%
O=C(O)c1cc([N+](=O)[O-])cc([N+](=O)[O-])c1N1CCN(c2cccc(C(F)(F)F)c2)CC1	-16.5%	56.2µM*	-35.5%	2.1%	-35.5%
COc1ccc(NC(=O)Cn2c(=O)n(CCCC(=O)NCCc3ccc(C)cc3)c(=O)c3ccccc32)cc1Cl	47.1%	1.1%[59 µM]	-0.7%	2.4%	1.4%
CC[N+]1(CC(O)COC2CC(C)CC(C)(C)C2)CCOCC1 (stereo unspecified)	31.1%	-41.3%[12.7 µM]	20µM*	-0.4%	-17.4%
COc1ccc(CCNC(=O)c2ccc(Cn3c(=O)c4ccccc4n(Cc4cccc(F)c4)c3=O)cc2)cc1OC	24.0%	3.4%[59 µM]	1.4%	-6.4%	-22.5%
Nc1nn(-c2ccccc2)nc1C(=O)OCc1ccccc1Br	106.6%	82.7%[59 µM]	47.0%	-1.2%	50.5%
O=C1COc2ccc(C(=O)COC(=O)c3ccc([N+](=O)[O-])cc3Cl)cc2N1	-2.3%	39.8µM*	-25.3%	0.4%	-34.2%
C(=N\Nc1nc(-c2ccccc2)cs1)/c1ccncc1	-4.8%	50.1µM*	?	?	?

Bioassay records as filed in PubChem.
